Compound activity deposited in PubChem BioAssay by Fisher Drug Discovery Resource Center.
mcGAS MS inh = inhibitors of Mus musculus cyclic GMP-AMP synthase, initial high-throughput assay, cell-free, RapidFire MS | Q8C6L5 | inhibition, % at 12.5 µM | recombinant mouse cGAS, cGAMP by RapidFire MS | actives 0.18% (n = 130,000);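 active = inhibition of cGAS enzyme activity at or above 60%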;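 also: enzyme stimulated by 45 bp dsDNA with ATP and GTP substrates; cGAMP share of summed cGAMP plus half ATP and half GTP signals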
Target sequence (Q8C6L5 whole entry, looked up): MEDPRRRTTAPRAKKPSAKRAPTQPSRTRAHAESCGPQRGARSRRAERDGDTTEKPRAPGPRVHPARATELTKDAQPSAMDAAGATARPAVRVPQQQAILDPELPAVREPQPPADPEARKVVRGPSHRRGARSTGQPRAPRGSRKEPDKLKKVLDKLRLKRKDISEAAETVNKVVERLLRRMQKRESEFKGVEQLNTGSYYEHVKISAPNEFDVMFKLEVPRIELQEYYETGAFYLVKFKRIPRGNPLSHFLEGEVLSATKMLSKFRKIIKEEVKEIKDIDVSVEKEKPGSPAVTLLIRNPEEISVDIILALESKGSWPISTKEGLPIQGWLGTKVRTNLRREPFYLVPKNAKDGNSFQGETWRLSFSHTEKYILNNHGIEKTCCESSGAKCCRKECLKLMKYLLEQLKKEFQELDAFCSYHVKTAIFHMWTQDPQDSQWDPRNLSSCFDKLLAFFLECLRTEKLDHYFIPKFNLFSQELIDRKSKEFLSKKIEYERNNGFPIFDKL
Numbers stand for hits; n = inactive; ! = repeats disagree. The entries come from a sample that favours hits as a whole.

SMILES	mcGAS MS inh
CC(C)C(NC(=O)CNC(=O)c1ccccc1)c1cccs1 (stereo not given)	n
COc1c(Cl)ccc(Cl)c1C(=O)O	98
O=C1Nc2ccc(Br)cc2C1=c1sc2nc3ccccc3n2c1=O	n
CCOC(=O)C1(Cc2ccccc2)CCCN(S(=O)(=O)c2c(C)nn(C)c2C)C1 (stereo not given)	n
CC1Sc2ccc(S(C)(=O)=O)cc2N(Cc2cccc(C#N)c2)C1=O (stereo not given)	n
COc1ccc(-c2ccc(NC(=O)C3CC3)nc2)c2cccnc12	n
COC(=O)c1cccnc1Sc1ccccn1	n
Cc1noc(C)c1C(=O)NCCc1ccc(F)cc1	n
CSC1(CNC(=O)c2ccc(Oc3ccccc3)nc2)CCOCC1	n
CC(C(=O)Nc1ccc(Cl)cn1)N(C)Cc1ccsc1 (stereo not given)	83
CC1(C)CC(=O)N(C2CCCCC2)C1(C)O (stereo not given)	n
COc1cccc2cc(CNC(C)c3ccc(F)c(F)c3)oc12 (stereo not given)	67
CCOc1ccc2nc3cc(N)ccc3c(N)c2c1	92!
Cc1cccc(CN2CCN(C(=O)c3n[nH]c(=O)c4ccccc34)CC2)c1	n
Cc1ccoc1C(=O)N1CCC(Oc2ccc(C(=O)NCCN(C)C)cc2Cl)CC1	n
O=C(CCc1ncc(-c2ccc(F)cc2)o1)N1CCN(c2ccccc2)CC1	n
Cn1c(SCc2nnc(-c3ccco3)o2)nc2ccccc21	n
Cc1ccc(-c2cnc(CCC(=O)N3CCc4ccccc4C3)o2)cc1C	78
CCOC(=O)c1[nH]nc2c1CC/C2=C\c1ccccc1	n
Cn1c(-c2ccc(CN3CCn4cncc4C3)o2)nc2ccccc21	n
Cc1ccccc1N=Cc1c(C(F)(F)F)[nH]n(-c2nc3ccccc3s2)c1=O	69
COc1cccc2c1C(=O)c1c(O)c3c(c(O)c1C2=O)C[C@@](O)(C(=O)CO)C[C@@H]3O[C@H]1C[C@H](N)[C@@H](O)[C@H](C)O1	98!
S=c1n(CN2CCCC2)nc(C2COc3ccccc3O2)n1-c1ccccc1 (stereo not given)	n
CN(C(=O)CN1CCN(c2cc(-c3ccsc3)ncn2)CC1)c1ccccc1	n
NS(=O)(=O)N1CCN(C(c2ccccc2)c2ccccc2)CC1	n
SMILES	mcGAS MS inh
C=CCN=Cc1c(C(F)(F)F)[nH]n(-c2nc3ccccc3s2)c1=O	n
O=C(c1ccco1)N1CCN(C(=O)c2cc(F)ccc2C(F)(F)F)CC1	n
Cc1[nH]cnc1CN(C)CC1CCN(CC(C)C)C1 (stereo not given)	n
C=CCn1cc(CN2CCN(c3cccc(OC)c3)C(=O)C2C)c(C)n1 (stereo not given)	n
O=C(C1CC1c1ccc(Cl)c(Cl)c1)N1CCCn2ncnc21 (stereo not given)	96
CC(C)(C)c1ccc(C(=O)Nc2n[nH]c(C(F)(F)F)n2)cc1	n
COc1cccc(-c2ccccc2NC(=O)C2CCN(CC3CC=CCC3)CC2)c1 (stereo not given)	n
CCCc1nc(N(C)Cc2nc3ccsc3c(=O)[nH]2)c2cnn(C)c2n1	n
NC(=O)c1cccc(CC2CCN(C(=O)CCOc3ccccc3)C2)c1 (stereo not given)	n
Cc1cc2c(o1)CC(C)(C)CC2NCC1CNc2ccnn2C1 (stereo not given)	n
CC(C)Cc1cc(-c2nn3c(-c4cnccn4)nnc3s2)n[nH]1	88
O=C1NC(=S)SC1=Cc1ccccc1Cl	n
C=CCn1c(C)n[nH]c1=S	n
Cn1nnnc1SCCNC(=O)CN1CCOc2ccccc2C1	n
CCc1nnc2n1CCN(C(=O)c1cccc3c1OCC(=O)N3)C2	n
Cc1cccc(C(C)(C)CNC(=O)Cc2cc3ccccc3[nH]c2=O)c1	n
CC(=O)Oc1ccccc1Cn1cc(C(=O)NCc2cccs2)sc1=O	n
COc1coc(C(=O)Nc2nc(C)cs2)cc1=O	n
CC(CS(=O)(=O)c1nc2ccccc2s1)N1CCC2(CC1)OCCO2 (stereo not given)	n
CC(=O)Nc1ccc(OCC(O)CN2CC(C)OCC2C)cc1 (stereo not given)	n
C=CCn1cc(CN2CCn3nc(-c4nc5ccccc5n4C)cc3C2)c(C)n1	79
NC(=S)NN=Cc1c[nH]c2ccccc12	n
COc1ccc(C(C)NCC(O)COc2ccc(Cl)cc2Cl)cc1F (stereo not given)	n
CCN(CC1CC1)C(=O)NCCC(C)(C)C	n
NC(=S)CC(=O)N1CCOCC1	n
SMILES	mcGAS MS inh
Cc1[nH]n(-c2nc3ccccc3s2)c(=O)c1C=NC1CCN(Cc2ccccc2)CC1	n
CC(C)(C)n1cccc(/C=N\NC(N)=S)c1=S	72
CCCn1c(=O)n(CCC(=O)N2CCCn3ncnc32)c2ccccc21	n
CC(C)c1nc(NC(=O)CS(=O)(=O)C2CCCC2)n(C)n1	n
COc1cccc(-c2nc(C=Nc3ccc(Cl)cc3C)c(O)o2)c1	n
FC(F)Oc1ccc(Br)cc1C=C1CCC=C1N1CCOCC1	n
CCCCc1cc(=O)[nH]c(-c2ccc(CN3CCN(C(=O)N(C)C)CC3)cc2)n1	n
CC(C)Cc1cc(-c2nn3c(-c4cccnc4)nnc3s2)n[nH]1	n
C/C(=N/OC(=O)c1ccccc1C)c1ccc(Cl)cc1Cl	n
Cc1cc(-c2cc(=O)[nH]c(-c3ccc(CN4CCN(C)CC4)cc3)n2)c(C)o1	71
COc1cccc(-c2ccc3c(c2)N(Cc2ccc4c(c2)OCO4)C(=O)C(C)S3)c1 (stereo not given)	n
NC(=O)NO	n
COc1cc(/C=N\Nc2ncnc3nc[nH]c23)cc(Br)c1O	n
Cc1nn2cc(CNC(=O)CN3CCOc4ccccc4C3)nc2s1	n
Cn1c(=O)c2[nH]c(/C=N\NC(N)=S)nc2n(C)c1=O	n
COc1ccccc1Cn1ccnc1SCC(=O)Nc1cccc([N+](=O)[O-])c1	n
CNC(=O)c1ccc(-c2ccc(OC)c3ncccc23)s1	n
Cc1ccc(/C=C/C(=O)Nc2ccc(C)c(S(N)(=O)=O)c2)c(Br)c1	n
CCOc1ccc2nc(NC(=O)CC)sc2c1	n
Cc1ccc(NC(=O)CCNC2CCC3(CCNCC3)CC2)c(C)c1	n
N#CC1C(=N)SC(=N)C(C#N)C1c1ccc([N+](=O)[O-])cc1 (stereo not given)	62
N#Cc1ncn(CCS(=O)(=O)c2ccc(Cl)cc2)n1	n
COc1cc(N2CCC(=O)NCC2C)nc(OC)n1 (stereo not given)	n
COc1cccc2c1C(=O)c1c(O)c3c(c(O)c1C2=O)C[C@@](O)(C(C)=O)C[C@@H]3O[C@H]1C[C@H](N)[C@H](O)[C@H](C)O1	91!
c1ccc2c(c1)OCC(c1nn3c(CN4CCCCCC4)nnc3s1)O2 (stereo not given)	70
SMILES	mcGAS MS inh
CCCCc1nc(Cl)c(CN2CCN3C(=O)CNC(=O)C3C2)[nH]1 (stereo not given)	n
CSC1(CNC(=O)N2CCCC2c2cccs2)CCOCC1 (stereo not given)	n
COc1coc(C(=O)Nc2nc3ccccc3s2)cc1=O	n
Cc1ccc(N2Cc3ccccc3C2=O)cc1	n
C=C(C)Cn1c(=O)c2c(nc3n(-c4cc(OC)ccc4OC)c(C)c(C)n23)n(C)c1=O	n
N#Cc1ccc(N=Nc2c(-c3ccc([N+](=O)[O-])cc3)[nH]n(-c3ccccc3)c2=O)cc1	n
NC(=O)CC(N)=S	92
O=S(=O)(O)CC(S)CS (stereo not given)	87
N#CC(NC(=O)c1[nH]ncc1Br)c1cccc(Cl)c1 (stereo not given)	n
Cc1[nH]nc(-c2ccc(O)c(C)c2O)c1-c1nc2ccccc2s1	n
CCN1CCN(C(=O)c2ccccc2N2CCC(NC(=O)c3ccc(C(F)(F)F)cc3)CC2)CC1	n
C(=C1CCC=C1N1CCOCC1)c1nc2ccccc2[nH]1	77
